The list is not random: actives were taken first. Their share in the collection is about 17%.
DT40 TDP1 CPT – DT40-hTDP1 cell growth loss with CPT | 420,000 compounds, 12% hits | AID 686979 | chicken DT40 Tdp1-/-;hTDP1 cells + 20 nM CPT, ATP luminescence, 48 h | Potency, µM (titrated, usually from 46.2 µM), for inactives: top-dose activity change, negative = growth inhibition, most hits filed as inhibitors; further: on the % scale 0 is the no-effect control and ±100 the full control effect; nearly all actives have a fitted effect of over 55% in size
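Chicken DT40 Tdp1-/- cells stably complemented with human TDP1 were seeded at 400 cells/well in medium containing 20 nM camptothecin, exposed to pin-transferred compounds, and grown at 37 °C for at least 48 hr. Viability was read as ATP luminescence.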
ATXN2 expr inh – inhibitors of ATXN2 expression | 360,000 compounds, 0.72% hits | HEK-293 ATXN2-luciferase reporter, luminescence, 24 h | Potency, µM (titrated, usually from 57 µM), without a hit: at the highest dose activity change, negative = inhibition, usual class: inhibitors | AID 1745845; further: on the % scale 0 is the no-effect control and ±100 the full control effect; nearly all actives have a fitted effect of over 55% in size
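ATXN2-luciferase reporter cells (luciferase flanked by upstream and downstream ATXN2 gene portions) were treated 24 h at 37 °C with compounds at up to 57 uM. SteadyGlo luminescence gave expression; GF-AFC fluorescence gave viability.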
DT40 TDP1 no CPT – qHTS for Inhibitors of human tyrosyl-DNA phosphodiesterase 1 (TDP1): qHTS in cells in absence of CPT; DT40 Tdp1-/- hTDP1 cells, no CPT, ATP luminescence, 48 h; Potency, µM (highest dose often 46.2 µM), for the others: at the top dose activity change, negative = growth inhibition, most hits filed as inhibitors; 420,000 compounds, 15% hits; further: on the % scale 0 is the no-effect control and ±100 the full control effect; nearly all actives have a fitted effect of over 55% in size
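Growth of hTDP1-complemented DT40 Tdp1-knockout cells is measured by ATP luminescence after at least 48 hr compound exposure at 37 °C, with DMSO substituting for the 20 nM CPT used in the parallel screen.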
TGFb SMAD3 inh – blocks TGF-b signaling. HepG2 CAGA-GFP TGF-b/SMAD3 reporter, GFP fluorescence, 18 h; TGF-beta stimulated, 500 pg/mL final. Potency, µM (series often up to 46.1 µM), inactives show at the top dose activity, negative = inhibition, usual class: inhibitors. 410,000 compounds, 1.2% hits. AID 588855; further: on the % scale 0 is the no-effect control and ±100 the full control effect; nearly all actives have a fitted effect of over 65% in size
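HEPG2 CAGA-GFP, 1000 cells/well; 2 h settle, 37 C; cpd via pin tool; TGF-b 500 pg/mL final; 18 h, 37 C; GFP imaging ex488/em500-530; %Activity normalised to -TGF-b and +DMSO controls; CRC fit, curve class.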
ATXN viability – reduces viability in counter-screen for ATXN expression inhibitors. 400,000 compounds, 0.49% hits. Potency, µM (doses to about 56.7 µM), usual class: cytotoxic. S2 cells (HEK-293 line with an ATXN2-luciferase reporter) viability, CellTiter-Fluor protease fluorescence, 24 h; further: nearly all actives have a fitted effect of over 40% in size
HepG2 viability – kills HepG2 cells in TGF-b inhibitor counter-screen | HepG2 CAGA-GFP viability, ATP luminescence, 18 h | 410,000 compounds, 0.76% hits | Potency, µM (top dose mostly 46.1 µM), for the others: at the highest dose activity change, negative = cytotoxicity, hits mostly cytotoxic
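CellTiter-Glo luminescence gave cytotoxicity after 18 hours at 37 degrees C. The cells were HepG2 CAGA-GFP in 1% FBS DMEM, stimulated with 500 pg/mL TGF-beta after compound addition. %Activity was normalised to no-cell wells (complete cell-killing) and DMSO (no toxicity), and curves were fitted and classified.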
An asterisk follows results filed as active; i = inactive; ? = inconclusive; nt = no result given; [ ] = dose if it differs, or a comment. The call rests on the fitted dose curve; in most records, active means well fitted curve in the direction sought with a large enough effect; inconclusive means small, poorly fitted or top-dose-only effect, or another doubt; inactive means no such curve, though single readings can be large; an effect the other way counts as inactive or inconclusive. Potency means the concentration at half of the fitted maximal effect.

SMILES	DT40 TDP1 CPT	ATXN2 expr inh	DT40 TDP1 no CPT	TGFb SMAD3 inh	ATXN viability	HepG2 viability
CCOc1ccc(C(=O)NCc2ccc3c(c2)CCN3C(=O)c2ccc(C)cc2)cc1OCC	11.6µM*	nt	13µM*	15.0%	nt	-15.0%
CC1CCC2(CC1)NC(=O)N(CC(=O)N(Cc1ccccc1)C(C)(C)C)C2=O (stereo not drawn)	-21.0%	2.1%	?	4.3%	?	6.4%
O=C(CCn1c(=O)c2ccccc2n(CC(=O)NCCC2=CCCCC2)c1=O)NCc1ccco1	-22.7%	-1.2%	?	?	i	16.3%
CCOC(=O)/C(C#N)=N/Nc1ccccc1C#N	8.2µM*	nt	20.6µM*	-1.4%	i	-27.2%
Cn1c(=O)[nH]c(=O)c2c1nc(Br)n2CC(O)COc1ccccc1 (stereo not drawn)	-1.1%	2.8%	-17.6%	-8.7%	i	-3.7%
Cc1sc(NC(=O)c2ccco2)c(CN2CCN(c3ccccc3)CC2)c1C	14.6µM*	-27.1%	10.3µM*	-19.8%	i	-24.6%
Cc1c(C(=O)N2CCCCC2C)sc2ncnc(N3CCc4ccccc4C3)c12 (stereo not drawn)	?	-18.2%	13µM*	-25.0%	i	-13.6%
COc1cc(/C=N/NC(=O)Nc2cccc3nsnc23)cc(OC)c1OC	?	?	?	10.5%	nt	5.8%
CCOC(=O)c1c(NC(=O)c2ccccc2)sc2c(O)c(CN(CC)CC)ccc12	23.1µM*	-1.5%	18.4µM*	-1.5%	i	-18.0%
Oc1ccccc1C1=Nc2ncnn2C(c2ccccc2)C1 (stereo not drawn)	?	-12.0%	?	?	i	-71.4%
CC(NC(CCc1ccccc1)C(=O)O)C(=O)N1C(=O)N(C)CC1C(=O)O (stereo not drawn)	nt	12.1%	nt	nt	i	nt
CC(C)(C)c1ccc2c(c1)OC(C(=O)N/N=C\c1ccc[nH]1)CO2 (stereo not drawn)	?	?	?	-6.9%	i	-28.8%
COc1ccc(CC(N)c2csc(Nc3nccc(C(F)(F)F)n3)n2)cc1 (stereo not drawn)	?	?	?	?	i	-78.2%
CCN(Cc1ccccc1)C(=O)c1cc2ccc3cccnc3c2[nH]1	?	nt	18.4µM*	?	nt	-63.5%
COC(=O)N1C(=O)[C@@](Cc2ccccc2)(c2ccccc2)N1C(=O)OC	?	?	18.4µM*	7.94µM*	?	-96.9%
CN(C(=O)CCN1C(=O)c2ccccc2C1=O)c1ccccc1	-3.7%	nt	-4.5%	22.3%	i	18.7%
COc1cc(OC)cc(C(=O)NCCS(=O)(=O)N2CCN(Cc3ccccc3)CC2)c1	?	-12.6%	?	6.0%	i	-1.0%
Cc1ccccc1-c1nc2scc(CCNC(=O)c3ccco3)n2n1	?	-17.4%	?	-0.8%	i	-5.7%
Cc1ccc(-c2nnc3ccccc3c2C(=O)Nc2cccc(Cl)c2)cc1	2.0%	nt	-8.5%	0.0%	nt	-37.9%
COc1ccc(CC(=O)Nc2oc(-c3ccccc3)c(-c3ccccc3)c2C#N)cc1OC	-12.6%	-12.2%	?	?	i	-23.4%
COc1ccc(CCN2C(=O)c3[nH]nc(-c4ccccc4O)c3C2c2cccc(Cl)c2)cc1 (stereo not drawn)	23.1µM*	-26.4%	20.6µM*	?	?	-92.1%
O=C1CCCN=C(Nc2ccc(F)c(Cl)c2)S1	-4.3%	10.4%	-23.9%	0.0%	?	-168.1%
COc1cccc(-c2noc(-c3cc(C(C)C)[nH]n3)n2)c1OC	?	nt	?	-0.8%	nt	-21.8%
O=C(NCCC1CCCCN1S(=O)(=O)c1ccc(F)cc1)C(=O)Nc1ccccc1 (stereo not drawn)	?	5.0%	18.4µM*	-1.9%	i	-6.5%
Cc1cccc(Oc2ccc(Cl)cc2N)c1	-29.7%	3.3%	?	-32.1%	i	20µM*
SMILES	DT40 TDP1 CPT	ATXN2 expr inh	DT40 TDP1 no CPT	TGFb SMAD3 inh	ATXN viability	HepG2 viability
Cc1cccc(C(=O)c2cnc3ccccc3c2-c2ccccc2)c1	14.6µM*	0.8%	25.9µM*	?	i	-41.8%
COc1ccccc1Cc1c(-c2ccco2)nc2ccc(Cl)cn12	16.4µM*	-8.3%	23.1µM*	15.8µM*	?	-95.7%
COc1ccc(OCc2cc(C(=O)NC(C)Cc3cccnc3)no2)c(Cl)c1 (stereo not drawn)	?	-24.6%	23.1µM*	?	i	1.5%
CCCN1CCC(=NNc2ccc(S(N)(=O)=O)cc2[N+](=O)[O-])CC1	1.9%	33.3%	-0.4%	-37.6%	i	-39.7%
O=C(NNS(=O)(=O)c1ccc(F)cc1)c1cnn(-c2ccccc2)c1C(F)(F)F	-5.3%	nt	-20.8%	-6.2%	i	-17.9%
Cc1ccc(C(=O)N2CCN=C2SCc2ccc([N+](=O)[O-])cc2)cc1	?	?	14.6µM*	-24.0%	?	1.6%
Cc1cc2cc(C)c3nnc(SCC(=O)N4CCN(C(=O)c5ccco5)CC4)n3c2cc1C	?	0.0%	11.6µM*	-23.4%	i	-22.9%
CCC1CCCCN1S(=O)(=O)c1cc2c3c(c1)CC(=O)N3CCC2 (stereo not drawn)	-22.1%	nt	-23.4%	10.2%	nt	-2.1%
COc1cccc(-c2cnc3c(NC(C)=O)cc(-c4ccc(C(=O)NC5CC5)cc4)cn23)c1	?	?	13µM*	0.9%	?	-36.1%
COc1ccc(-c2nc(Cn3c(SCc4cccc(C(F)(F)F)c4)nc4cccnc43)c(C)o2)cc1OC	?	nt	?	?	nt	-28.2%
Cc1ccccc1CN1C[C@@H]2C[C@@H](c3cn[nH]c3-c3ccc(F)cc3)N3CCC[C@@]23C1=O	18.4µM*	-21.5%	20.6µM*	?	i	-10.1%
CC(C)(C)NCC(O)COc1ccccc1OCC1CCCO1 (stereo not drawn)	nt	13.1%	nt	nt	i	nt
CNc1ccc(Br)cc(C(=O)/C=C/c2cccc(Cl)c2Cl)c1=O	18.4µM*	?	16.4µM*	?	?	-34.0%

Source: PubChem
